Assay results as given in PubChem BioAssay (NCI).
About 79,000 compounds went through this panel and 15% of them were active in at least one assay; those are over-represented in the sample as a whole. Unmarked numbers belong to inactive results. Calls of active or inactive are those of the source. Cut-off read from the data, not from the text of the source: active = growth inhibition above about 70%; inactive = the rest. Where a SMILES comes first, the peptide text is derived from it. [ ]: non-standard residue; d: D form. The star is where a group is joined. ξ: configuration not given here. dThr(3ξ) = CC(O)[C@@H](N)C(=O)O; dNMeL = CN[C@H](CC(C)C)C(=O)O; OBn = c1ccc(CO*)cc1; ξLac = CC(O)C(=O)O

What was measured:
[1] = NCI Yeast Anticancer Drug Screen. Data for the rad50 strain (AID 155);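 note: 0% = growth of vehicle-only cultures of the same strain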; conditions: S. cerevisiae rad50 strain growth inhibition; at 50.0 µM; active compounds read high
How it was run: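 Cells are treated with compound, grown, and their growth is then scored against vehicle-only cultures of the same repair-deficient yeast strain.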

[2] = NCI Yeast Anticancer Drug Screen. Data for the mec2-1 strain (AID 157); conditions: S. cerevisiae mec2-1 strain, at 50.0 µM, active compounds read high
How it was run: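 Yeast mec2-1 mutant treated with compound. Readout: growth inhibition vs vehicle controls.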

[3] = NCI Yeast Anticancer Drug Screen. Data for the sgs1 mgt1 strain (AID 161);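 note: 0% = growth of cultures given vehicle only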; conditions: S. cerevisiae sgs1 mgt1 strain, at 50.0 µM, active compounds read high
How it was run: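 Mutant yeast exposed to compound; growth scored against vehicle-only wells.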

[4] = NCI Yeast Anticancer Drug Screen. Data for the cln2 rad14 strain (AID 165);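 note: 0% = growth equal to vehicle treated cultures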; conditions: S. cerevisiae cln2 rad14 strain, at 50.0 µM, active compounds read high
How it was run: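 cln2 rad14 yeast strain; compound exposure; growth inhibition read vs vehicle controls.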

[5] = NCI Yeast Anticancer Drug Screen. Data for the bub3 strain (AID 167); conditions: S. cerevisiae bub3 mutant strain, at 50.0 µM, active compounds read high
How it was run: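 Part of a panel of yeast mutants defective in DNA damage repair or cell cycle regulation. Each strain is grown with compound, and inhibition is calculated relative to solvent-treated cultures.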

[6] = NCI Yeast Anticancer Drug Screen. Data for the mlh1 rad18 strain (AID 175); conditions: S. cerevisiae mlh1 rad18 strain growth inhibition; at 50.0 µM; active compounds read high
How it was run: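 Yeast w/ defined DNA-repair lesions; compound exposure; growth vs vehicle controls → % inhibition.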

Row | Structure (SMILES) | growth inhibition [1] | growth inhibition [2] | growth inhibition [3] | growth inhibition [4] | growth inhibition [5] | growth inhibition [6]
1 | CC(Sc1ccc([N+](=O)[O-])cn1)C(=O)O (stereo not drawn) | 2.55% | 12.9% | 13.5% | -37% | -25.9% | 30.9%
2 | CC1(C)CCC2(CC1)CC[N+](C)(CCC[N+](C)(C)C)CC2 | -26.6% | -8.4% | -10.8% | -11.8% | 8.7% | -11.2%
3 | CCCCNC(=O)OCC | -34.5% | -25.6% | 2.4% | -26.8% | -0.35% | 5.9%
4 | CN(Cc1ccccc1)C(=O)NC1CCCCC1 | 2.3% | 0.05% | 4.8% | -22.8% | 3.4% | 2.55%
5 | Cc1cc(N)c2cc(N)ccc2n1 | 99.6% (active) | 99.5% (active) | 99.4% (active) | 64.7% | 99.2% (active) | 98.2% (active)
6 | O=C1OCCC1(Cc1ccc(Cl)cc1)Cc1ccc(Cl)cc1 | -16.1% | -22.9% | -4.7% | 10.4% | 1.45% | -3.05%
7 | O=C(c1ccccc1)c1cccc2c1ccc1ccccc12 | 13.4% | 38.9% | 38.3% | 17% | 23.4% | 32.5%
8 | Cn1[nH]c(=O)c2ncccc2c1=O | -4.7% | -10.1% | -13.5% | -87.8% | -10.3% | 4.95%
9 | CCCCC1(CN(C)C)C(=O)N(C)C(=O)N(C2CCCCC2)C1=O (stereo not drawn) | 9.15% | 10.2% | 1.4% | 21.9% | -4.2% | 9.6%
10 | CCOC(=O)Oc1ccc2[nH]c3c(C)cc(N)c(C)c3c2c1 | 2.35% | -33.2% | -30.5% | -7.8% | -22.2% | -11.1%
11 | COc1cc2c(oc(=O)c3c4occc4cc(OC)c23)c2cccc(OCc3ccccc3)c12 | 2% | 14.9% | -11.8% | 8.35% | -20.9% | 3.85%
12 | O=C1C(C2CCCCC2)=C2OCC3COC2(O3)c2ccccc21 (stereo not drawn) | -8.75% | -16.6% | -20.1% | -10.1% | -14.6% | -30.7%
13 | CCC(=O)c1ccc(O)c(C)c1 | 4.85% | -2.9% | 0.2% | -2.6% | 37.7% | 2.45%
14 | Cc1cc(C)n(-c2ccnc(-n3nc(C)cc3C)n2)n1 | 22% | 23.9% | 33.9% | 7.7% | 21.6% | 40.3%
15 | CS(=O)(=O)Oc1c(Cl)cc(Cl)c2cccnc12 | 7.8% | -1.1% | -3.75% | -13.7% | 1.2% | 11.2%
16 | COC1/C=C\OC2(C)Oc3c(C)c(O)c4c(c3C2=O)C(=O)C(Br)=C(NC(=O)/C(C)=C\C=C/C(C)C(O)C(C)C(O)C(C)C(OC(C)=O)C1C)C4=O (stereo not drawn) | 16.1% | 13.8% | 22.4% | 22.2% | 14.8% | 20.5%
17 | C(CCc1nnc2c(n1)CCCC2)Cc1nnc2c(n1)CCCC2 | -7.6% | -17.9% | -1.05% | -12.1% | 10.1% | -2.4%
18 | CCCCC(C(=O)O)C1CCCCC1 (stereo not drawn) | -12.3% | 17.4% | 23.4% | -11.9% | -12.2% | -1%
19 | CCOC(=O)NN(C(=O)OCC)C(=C(c1ccccc1)N1CCOCC1)N(NC(=O)OCC)C(=O)OCC | 6.3% | 5.6% | -2.7% | 31.1% | -2.25% | 10.8%

Row | Structure (SMILES) | growth inhibition [1] | growth inhibition [2] | growth inhibition [3] | growth inhibition [4] | growth inhibition [5] | growth inhibition [6]
20 | CCCCCCC1CCC(OC(C)=O)CC1 (stereo not drawn) | 5.65% | -4% | -1.1% | -0.9% | 1.7% | 0.55%
21 | COc1c(OC(C)=O)cc(Cl)c(C=O)c1[N+](=O)[O-] | 5.25% | 2.4% | 19.3% | 5.8% | 1.55% | -9.3%
22 | O=S(=O)(Nc1ccccc1Cl)c1ccc(F)cc1 | -5.85% | -16.1% | -6.6% | 4.7% | -24% | 20.9%
23 | c1ccc2c(c1)C1CC3N=NC1C23 (stereo not drawn) | 3.3% | -1.35% | -10.5% | -20.1% | 3.8% | -3.95%
24 | CCNC(=O)OCc1cc(Cl)cc(Cl)c1OC(=O)NCC | 99.5% (active) | 99.2% (active) | 99.7% (active) | 96.8% (active) | 98.5% (active) | 99.5% (active)
25 | C=CCC1(C(C)C(O)c2cc(OC)c(OC)c(OC)c2)CC(O)C=CC12OCCO2 (stereo not drawn) | 13.9% | -17.3% | 1.5% | 14.9% | 16.2% | 24.6%
26 | CC1(c2ccccc2)CC(c2cccc([N+](=O)[O-])c2)=NO1 (stereo not drawn) | 27.4% | 15.9% | 36.9% | 34.9% | 28.6% | 23.4%
27 | CC(=O)OC(C)[C@@H](NC(=O)[C@@H](CC(C)C)N(C)C(=O)[C@@H]1CCCN1C(=O)C(C)O)C(=O)OCc1ccccc1 (stereo partly drawn) (H-[ξLac]P[dNMeL][dThr(3ξ)](Ac)-OBn) | 8.75% | 24.4% | -16.8% | 8.2% | -30.4% | -37.3%
28 | O=C(O)C1Cc2ccccc2OC1=O (stereo not drawn) | -18% | -25.6% | -16.7% | 0.6% | 0.35% | -21.6%
29 | CCOC(=O)C(=CNC(=S)Nc1ccc(OCC)cc1)C(=O)OCC | -9.75% | -24.5% | -7.85% | -16.3% | 11.5% | 6.05%
30 | O=C(Cc1ccccc1)NN1C(=O)C(Cl)C1c1ccc(O)cc1 (stereo not drawn) | -27.9% | -16.4% | -11.2% | 3.7% | -29.4% | 3.4%
31 | CCOc1ccc(/C=N/NC(=O)CCCCCCCCC(=O)N/N=C/c2ccc(OCC)c(OC)c2)cc1OC | -25.6% | -5.1% | -27.1% | -27.6% | -1.45% | -8.35%
32 | CNS(=O)(=O)c1ccc(Br)cc1 | -15.9% | -24.6% | -9.85% | -14.2% | 3.35% | -12.4%
33 | CCC(=O)OCCN(C)C | -28% | -50.4% | 0.65% | 10.8% | -19.3% | -8.35%
34 | O=C1C=C(c2ccccc2)C(=O)C(c2ccccc2)=C1c1ccccc1 | 73.2% (active) | 88.2% (active) | 88.8% (active) | 80% (active) | 78.2% (active) | 89.6% (active)
35 | O=C(Cc1cccc2c(=O)cc(-c3ccccc3)oc12)OCCN1CCOCC1 | 18.9% | 31.4% | 0.95% | 7.4% | 26.9% | 29.4%
36 | CC(=O)OCC(=O)[C@@]1(O)CC[C@H]2[C@@H]3C[C@H](C)C4=CC(=O)C=C[C@]4(C)[C@@]3(Br)[C@@H](O)C[C@@]21C | 30.9% | 7.75% | 38.3% | 35.9% | 1.35% | -9.1%
37 | O=C1CSC2=NC3=C(CSC/C3=C\c3ccccc3)C(c3ccccc3)N12 (stereo not drawn) | 14.4% | 11.5% | 21.2% | 35.8% | 21% | -25.6%
38 | Clc1ccccc1-n1cccc1/C=N\N=C/c1cccn1-c1ccccc1Cl | 0.15% | 1.7% | -6.1% | -53.7% | -1.8% | -8%
